Laboratory results: PubChem BioAssay (NCI)
Compounds without any hit were thinned out: in the full panel of roughly 83,000, 20% have a hit.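 Each cell line was grown in a 96-well plate and treated with one concentration of compound for 48 hours. Values below 10 were considered active.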 Activity calls are given as the source filed them.

Experiments:
Assay in all cases: NCI-60 one-dose screen, 48 h (100 = growth as untreated, 0 = no growth, -100 = all killed)
Details in all cases: 10 µM unless noted
NCI-H23 lung = system: NCI-H23 lung
NCI-H226 lung = system: NCI-H226 lung
NCI-H322M lung = system: NCI-H322M lung
HOP-62 NSCLC = system: HOP-62 NSCLC
NCI-H460 lung = system: NCI-H460 lung
HOP-92 NSCLC = system: HOP-92 NSCLC
NCI-H522 lung = system: NCI-H522 lung
A549/ATCC NSCLC = system: A549/ATCC NSCLC
786-0 renal = system: 786-0 renal
COLO 205 colon = system: COLO 205 colon
DU-145 prostate = system: DU-145 prostate
K-562 leukemia = system: K-562 leukemia
MALME-3M melanoma = system: MALME-3M melanoma
MDA-MB-231 breast = system: MDA-MB-231 breast
RXF 393 renal = system: RXF 393 renal
SF-268 CNS = system: SF-268 CNS
SF-539 CNS = system: SF-539 CNS
UACC-257 melanoma = system: UACC-257 melanoma
M14 melanoma = system: M14 melanoma

Measured: growth

COc1cc2c(cc1OC)C(=O)C(Br)CC2 (centres undefined)
inactive: NCI-H23 lung 45.8% | NCI-H226 lung 90.8% | NCI-H322M lung 102% | HOP-62 NSCLC 51% | NCI-H460 lung 75% | HOP-92 NSCLC 20.2% | A549/ATCC NSCLC 80.1% | 786-0 renal 63.8% | COLO 205 colon 24.6% | DU-145 prostate 31.5% | K-562 leukemia 16.5% | MDA-MB-231 breast 42.6% | RXF 393 renal 40.8% | SF-268 CNS 64.6% | SF-539 CNS 68.2% | UACC-257 melanoma 56.7%
active: NCI-H522 lung -17.3% | MALME-3M melanoma 3.69%

O=C(C=P(c1ccccc1)(c1ccccc1)c1ccccc1)CCl
inactive: NCI-H322M lung 10.3% | HOP-62 NSCLC 13.9% | A549/ATCC NSCLC 23.1% | MDA-MB-231 breast 16.2%
active: NCI-H23 lung -23.2% | NCI-H226 lung -70.7% | NCI-H460 lung -11.9% | HOP-92 NSCLC -51.7% | NCI-H522 lung -77.7% | 786-0 renal -75.8% | COLO 205 colon -53.9% | DU-145 prostate -36.5% | K-562 leukemia -6.42% | MALME-3M melanoma -69.7% | RXF 393 renal -71.1% | SF-268 CNS -12.2% | SF-539 CNS -20% | UACC-257 melanoma -73.5% | M14 melanoma -61.5%

Oc1c(-c2cc(C(F)(F)F)[nH]n2)cc(Cl)c(OCc2ccc(Cl)cc2)c1-c1ccc(Cl)c(C(F)(F)F)c1
active: NCI-H23 lung 6% | NCI-H226 lung -13.2% | NCI-H322M lung 8.73% | HOP-62 NSCLC -20.9% | NCI-H460 lung 7.68% | HOP-92 NSCLC -12.1% | NCI-H522 lung -2.6% | 786-0 renal -21.4% | COLO 205 colon -38.8% | K-562 leukemia 5.9% | MALME-3M melanoma -30.5% | MDA-MB-231 breast -5.89% | RXF 393 renal -24.7% | SF-268 CNS -5.51% | SF-539 CNS -11.6% | UACC-257 melanoma -2.82% | M14 melanoma -21%
inactive: A549/ATCC NSCLC 11.6% | DU-145 prostate 10.2%

CCOC(=O)c1sc2nc(-c3cc4ccccc4o3)cc(-c3ccc(Cl)cc3)c2c1N
inactive: NCI-H23 lung 98.9% | NCI-H226 lung 89.2% | NCI-H322M lung 112% | HOP-62 NSCLC 107% | NCI-H460 lung 110% | HOP-92 NSCLC 71.1% | NCI-H522 lung 88.6% | A549/ATCC NSCLC 123% | 786-0 renal 118% | COLO 205 colon 115% | DU-145 prostate 99.6% | K-562 leukemia 102% | MALME-3M melanoma 88.5% | MDA-MB-231 breast 106% | RXF 393 renal 124% | SF-268 CNS 97.3% | SF-539 CNS 120% | UACC-257 melanoma 114% | M14 melanoma 112%

Cc1c(C)c(C)c([N+](=O)[O-])c([N+](=O)[O-])c1C
inactive: NCI-H23 lung 107% | NCI-H226 lung 104% | NCI-H322M lung 116% | HOP-62 NSCLC 103% | NCI-H460 lung 108% | HOP-92 NSCLC 69% | NCI-H522 lung 98.7% | A549/ATCC NSCLC 93.4% | 786-0 renal 93.6% | COLO 205 colon 115% | DU-145 prostate 92.2% | K-562 leukemia 119% | MALME-3M melanoma 90.1% | MDA-MB-231 breast 79.3% | RXF 393 renal 107% | SF-268 CNS 93% | SF-539 CNS 92% | UACC-257 melanoma 103% | M14 melanoma 104%

CCN(CC)CCCCCCCNc1cc(OC)cc2c(C)ccnc12
inactive: NCI-H23 lung 87.6% | NCI-H226 lung 86.6% | NCI-H322M lung 94.8% | HOP-62 NSCLC 93.3% | NCI-H460 lung 85.2% | HOP-92 NSCLC 57.5% | NCI-H522 lung 71.4% | A549/ATCC NSCLC 94.7% | 786-0 renal 80.8% | COLO 205 colon 72.9% | DU-145 prostate 102% | K-562 leukemia 36.7% | MALME-3M melanoma 103% | MDA-MB-231 breast 54.1% | RXF 393 renal 91.6% | SF-268 CNS 91.1% | SF-539 CNS 91.3% | UACC-257 melanoma 92.6% | M14 melanoma 97.6%

O=C(C(Br)C(Br)c1ccccc1)C(Br)C(Br)c1ccccc1 (centres undefined)
inactive: NCI-H322M lung 84.2% | NCI-H460 lung 64% | A549/ATCC NSCLC 29.4%
active: NCI-H23 lung 8.99% | NCI-H226 lung -36.5% | HOP-62 NSCLC 3.69% | HOP-92 NSCLC -60.7% | NCI-H522 lung -90.6% | 786-0 renal -62.7% | COLO 205 colon -47.8% | DU-145 prostate -26.4% | K-562 leukemia -17.5% | MALME-3M melanoma -69.5% | MDA-MB-231 breast -16.5% | RXF 393 renal -85.1% | SF-268 CNS -1.83% | SF-539 CNS -42.5% | UACC-257 melanoma -67.3% | M14 melanoma 1.62%

COc1ccc(C2C=C(c3ccc(Cl)cc3)N=C3SC=CN32)cc1 (centres undefined)
inactive: NCI-H23 lung 101% | NCI-H226 lung 112% | NCI-H322M lung 133% | HOP-62 NSCLC 108% | NCI-H460 lung 103% | HOP-92 NSCLC 86.4% | NCI-H522 lung 113% | A549/ATCC NSCLC 104% | 786-0 renal 97.8% | COLO 205 colon 109% | DU-145 prostate 129% | K-562 leukemia 104% | MALME-3M melanoma 108% | MDA-MB-231 breast 112% | RXF 393 renal 122% | SF-268 CNS 119% | SF-539 CNS 104% | UACC-257 melanoma 108% | M14 melanoma 109%

CCOC(C)(c1ccc(Cl)cc1)C1CCNCC1 (centres undefined)
inactive: NCI-H23 lung 101% | NCI-H226 lung 116% | NCI-H322M lung 105% | HOP-62 NSCLC 93.3% | NCI-H460 lung 70.3% | HOP-92 NSCLC 85.2% | NCI-H522 lung 107% | A549/ATCC NSCLC 67.9% | 786-0 renal 91.9% | COLO 205 colon 118% | DU-145 prostate 102% | K-562 leukemia 65.3% | MALME-3M melanoma 99.9% | MDA-MB-231 breast 102% | RXF 393 renal 109% | SF-268 CNS 115% | SF-539 CNS 88.1% | UACC-257 melanoma 78.2% | M14 melanoma 86.6%

COc1ccc(NC(=O)C2c3ccccc3C(=O)N(CC(C)C)C2c2cccs2)cc1 (centres undefined)
inactive: NCI-H23 lung 95.2% | NCI-H226 lung 92.7% | NCI-H322M lung 110% | HOP-62 NSCLC 90.1% | NCI-H460 lung 94.3% | HOP-92 NSCLC 94.1% | NCI-H522 lung 92.3% | A549/ATCC NSCLC 89.5% | 786-0 renal 98.8% | COLO 205 colon 105% | DU-145 prostate 98.9% | K-562 leukemia 88.8% | MALME-3M melanoma 113% | MDA-MB-231 breast 92.1% | RXF 393 renal 79.2% | SF-268 CNS 95.1% | SF-539 CNS 98.9% | UACC-257 melanoma 97.2% | M14 melanoma 106%
